Screening results from PubChem BioAssay.
HT1080 IDH1KD tx = toxicity to HT-1080 IDH1 knockdown cells (counter line) | Potency, µM (series often up to 46.1 µM), most hits filed as cytotoxic | AID 686971 | HT-1080 IDH1 knockdown viability, ATP luminescence, 48 h | 360,000 tested, 2% active
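Luminescent ATP read-out (CellTiter-Glo, 10 min at room temperature) after 48 h compound exposure at 37 °C gave viability of IDH1-knockdown HT-1080 cells. Activity was normalised to DMSO and cell-free wells, then fitted as concentration-response curves.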
KB-V1 MDR tox = kills drug-selected multidrug resistant KB-V1 cells. 400,000 tested, 3.4% active. Potency, µM (series often up to 46.1 µM), most hits filed as cytotoxic. KB-V1 MDR cells viability, CellTiter-Glo, 72 h. AID 1347076; also: nearly all actives have a fitted effect of over 60% in size
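Potencies derive from concentration-effect curves fitted to normalized luminescence (CellTiter-Glo) of KB-V1 cells treated for 72 h at 37 degrees C in phenol-red-free DMEM containing 10% FBS.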
KB-3-1 tox = KB-3-1 parental cell cytotoxicity | KB-3-1 viability, CellTiter-Glo ATP luminescence, 72 h | 400,000 tested, 1.4% active | Potency, µM (doses to about 46.1 µM), most hits filed as cytotoxic | AID 1347075; also: nearly all actives have a fitted effect of over 60% in size
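Screening of KB-3-1 cells (DMEM, 10% FBS, phenol-red free) ran from lowest to highest compound concentration; after 72 h at 37 °C viability was read luminescently and curves fitted.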
DT40 TDP1 no CPT = qHTS for Inhibitors of human tyrosyl-DNA phosphodiesterase 1 (TDP1): qHTS in cells in absence of CPT. DT40 Tdp1-/- hTDP1 cells, no CPT, ATP luminescence, 48 h. Potency, µM (titrated, usually from 46.2 µM), actives largely listed as inhibitors. 420,000 tested, 15% active; also: nearly all actives have a fitted effect of over 55% in size
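Readout: luminescence from CellTiter-Glo after 30 min in the dark at RT. Cells: DT40 Tdp1-/- with stable hTDP1, 400/well. Exposure: compounds alone, ≥48 hr, 37 °C.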
DT40 TDP1 CPT = growth inhibition of DT40 Tdp1-/-;hTDP1 cells with camptothecin (screen for TDP1 inhibitors) | chicken DT40 Tdp1-/-;hTDP1 cells + 20 nM CPT, ATP luminescence, 48 h | Potency, µM (top dose mostly 46.2 µM), usual class: inhibitors | 420,000 tested, 12% active | AID 686979; also: nearly all actives have a fitted effect of over 55% in size
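Chicken DT40 Tdp1-/- cells stably complemented with human TDP1 were seeded at 400 cells/well in medium containing 20 nM camptothecin, exposed to pin-transferred compounds, and grown at 37 °C for at least 48 hr. Viability was read as ATP luminescence.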
HT1080NT lethal = kills 2HG-producing HT-1080-NT fibrosarcoma cells; HT-1080-NT fibrosarcoma viability, CellTiter-Glo ATP luminescence, 48 h; AID 686970; 360,000 tested, 1.6% active; Potency, µM (highest dose often 46.1 µM), most hits filed as cytotoxic;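 also: NT is the 2HG producing partner of a matched IDH1 knockdown line; nearly all actives have a fitted effect of over 55% in size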
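750 cells/well, RPMI + 5% FBS; 2 h settle, compound pin-transfer, 48 h at 37 degrees C. CellTiter-Glo 10 min RT, luminescence. Normalized to DMSO and media-only wells.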
Hits are given with their value; i = inactive; ? = inconclusive; nt = no result given; [ ] = another dose, or the depositor's remark. Hits are enriched below; roughly 19% of the tested compounds scored in any of these assays. Calls follow the shape of the dose curve; as a rule, active = well fitted curve in the direction sought with a large enough effect; inconclusive = small, poorly fitted or top-dose-only effect, or another doubt; inactive = no such curve, though single readings can be large; an effect the other way counts as inactive or inconclusive.

SMILES | HT1080 IDH1KD tx | KB-V1 MDR tox | KB-3-1 tox | DT40 TDP1 no CPT | DT40 TDP1 CPT | HT1080NT lethal
Cc1ccc(NC(=O)C(=O)NCCCN2CCOCC2)cc1C | nt | i | i | i | i | nt
COc1ccc(C(=O)C2CCCN(Cc3cccn3-c3ccccn3)C2)cc1F (centres undefined) | ? | i | i | 15µM | 16µM | i
O=C(c1ccc(C(F)(F)F)cc1)C1CCCN(Cc2cccn2-c2ncccn2)C1 (centres undefined) | ? | i | i | 26µM | ? | ?
Cc1ccc2nc3c(cc(C(=O)NCc4ccco4)c(=N)n3Cc3ccco3)c(=O)n2c1 | i | i | i | 21µM | ? | i
O=c1[nH]cc(F)c(=O)n1C1OC(CO)C(O)C1O (centres undefined) | i | i | i | ? | i | i
Cc1ncnc2nc[nH]c12 | nt | 10.3µM | 3.26µM | 1.78µM | 1.78µM | nt
CC(CC(=O)Nc1ccc2c(c1)c(=O)n(C)n2Cc1cccc(C(F)(F)F)c1)C(F)(F)F (centres undefined) | i | i | i | ? | i | i
CC(NCc1ccc(F)cc1)C(=O)Nc1cc(S(=O)(=O)N2CCCCC2)ccc1Cl (centres undefined) | i | 16µM | ? | ? | ? | i
COc1cccc(CNC(=O)Cc2c(C)c3ccc(OC)c(C)c3oc2=O)c1 | nt | i | i | i | i | nt
Cc1cc(Cl)cc2c1NC(=O)[C@]21[C@@H]2C(=O)N(Cc3ccccc3)C(=O)[C@@H]2[C@@H]2CCCN21 | ? | i | i | ? | i | i
Cc1ccc(C(=O)Nc2cccc3cccnc23)cc1C | i | ? | i | ? | ? | i
CCCCOC(=O)c1ccc(NC(=S)NC(=O)c2c(Cl)cnn2C)cc1 | i | i | i | 16.4µM | 23.1µM | i
CC(C)c1ccc(NC(=O)Nc2nc(C(N)COCc3ccccc3)cs2)cc1 (centres undefined) | ? | ? | ? | 15µM | 16µM | 21µM
O=C(CCNc1cccc(C(F)(F)F)c1)c1ccco1 | ? | i | i | 16.4µM | 20.6µM | ?
CCCN(CC1CC1)C(=O)COC(=O)c1oc2ccc(OCC)cc2c1C | i | i | i | 6.5µM | i | i
COc1ccc(-c2cc(C(=O)NNC(=O)c3csc(N4CCOCC4)n3)c3ccccc3n2)cc1OC | i | i | i | 16µM | 21µM | i
O=S(=O)(c1ccccc1S(=O)(=O)N1CCCCC1)N1CCCCC1 | i | 14.6µM | i | i | i | ?
CCN(CC)c1cc2c(cc1F)c(=O)c(S(=O)(=O)c1ccc(C)cc1)cn2Cc1ccc(F)cc1 | nt | i | i | ? | ? | nt
O=C(N/N=C/C(Br)=C/c1ccccc1)c1ccncc1 | ? | i | i | 1.6µM | 1.6µM | i
Cc1ccc(CNC(=O)c2ccc(N3CCC4(CC3)CC(c3ccccc3)=NO4)c(NC(=O)c3ccco3)c2)cc1 | i | i | i | ? | ? | i
COc1ccc(Nc2nc(N)c([N+](=O)[O-])c(NC3CCCCC3)n2)cc1 | ? | ? | i | ? | 16µM | 16µM
COc1ccc2c(c1)NC(c1cccnc1)=NC(c1ccc(F)cc1)=N2 | nt | i | i | 9.2µM | 14.6µM | nt
CC(C)CC(=O)Nc1ccc(C(=O)OCc2cc(=O)n3nc(C(C)C)sc3n2)cc1 | nt | nt | nt | i | i | nt
Cc1cc(C)c(S(=O)(=O)n2cnc(C)c2)c(C)c1 | nt | i | i | i | i | nt
COc1cc(NC(=O)c2cc(S(=O)(=O)N3CCC(C)CC3)cn2C)cc(OC)c1OC | nt | i | i | i | i | nt
CC(C(=O)NC1CCCC1)n1c(C2CCCC2)nc2ccccc21 (centres undefined) | i | ? | i | i | i | i
